Assay results: ChEMBL document CHEMBL1157539, “Thousands of chemical starting points for antimalarial lead identification” (Nature, 2010)

Tested on: Plasmodium falciparum
Experiment: GSK_TCMDC: Inhibition of Plasmodium falciparum 3D7 in whole red blood cells, using parasite LDH activity as an index of growth. Test compounds present at 2uM
Format: functional

For `CN1CCC(COc2ccc(CN3CCC(NC(=O)c4cccc(Cl)c4)CC3)cc2)CC1.O=C(O)C(F)(F)F`, which Inhibition is on record?
Its Inhibition is 94%.

Which Inhibition does the source give for `Br.C/C=C/C=C/C1=NCCc2cc(OCCC)ccc21` here?
Its Inhibition is 87%.

Which Inhibition does the source give for `Oc1cccc(Nc2nc(NCc3ccccc3)c3ccccc3n2)c1` here?
The Inhibition was 95%.

With `N#Cc1cccc(C(=O)Nc2ccc(-c3ccc(CN4CCCC4)cc3)cc2)c1.O=C(O)C(F)(F)F` as the compound, how does the Inhibition read?
Its Inhibition is 92%.

For `O=C(NC1CCCCC1)N(Cc1cccc(-c2cccc(CNC3CCCC3)c2)c1)C1CCN(Cc2ccccc2)CC1.O=C(O)C(F)(F)F`, which Inhibition is on record?
The Inhibition was 96%.

`C=C[C@H]1CN(CCCCCCC)CC[C@H]1CC(=O)Nc1cnnc2ccc(OC)cc12.O=C(O)C(=O)O` was tested. Which Inhibition did it give?
Its Inhibition is 100%.

With `Cl.O=C(Nc1ccnc2ccccc12)NC1CCN(CCc2ccccc2)CC1` as the compound, how does the Inhibition read?
Its Inhibition is 100%.

`O=C(N/C=N/c1cc([N+](=O)[O-])c(-c2cccnc2)n1-c1ccc(O)cc1)c1ccccc1` was tested. Which Inhibition did it give?
The Inhibition was 100%.

How did the Inhibition turn out when `Cl.O=C(NCCCCN1CCC(O)(c2ccc3c(c2)OCO3)CC1)c1ccc(NC(=O)c2ccc(Cl)cc2)cc1` was run?
Its Inhibition is 86%.

`O=C(O)C(F)(F)F.O=C1CCCN1CCCNCc1ccc(-c2cccc(-c3nc4ccccc4[nH]3)c2)cc1` was tested. Which Inhibition did it give?
The Inhibition was 96%.

How did the Inhibition turn out when `COCCCNc1sc(S(=O)(=O)c2ccccc2)nc1S(=O)(=O)c1ccc(Cl)cc1` was run?
The Inhibition was 95%.

For `CN1CCCN(Cc2cccc(-c3ccc(NS(=O)(=O)c4cccc5cccnc45)cc3)c2)CC1.O=C(O)C(F)(F)F`, which Inhibition is on record?
Its Inhibition is 100%.

How did the Inhibition turn out when `CC(C)(CNCc1ccc(F)c(F)c1)c1nc(-c2ccnc(N)n2)c(-c2ccc(Cl)c(O)c2)[nH]1.Cl` was run?
The Inhibition was 99%.

With `CCOc1ccc(C=CC(=O)Nc2ccc3nc(N4CCN(C)CC4)cc(C)c3c2)cc1OC` as the compound, how does the Inhibition read?
The Inhibition was 100%.

Which Inhibition does the source give for `COc1ccc(Nc2ncc3c(-c4cccc(NC(=O)Cc5ccc(O)cc5)c4)c[nH]c3n2)cc1OC` here?
The Inhibition was 100%.

`Cc1cccc2nc(-c3ccc(-c4cccc(CN5CCN(CC6CCCN(C)C6)CC5)c4)s3)[nH]c12.O=C(O)C(F)(F)F` (stereo unspecified) was tested. Which Inhibition did it give?
The Inhibition was 100%.

Which Inhibition does the source give for `CCOC(=O)c1cc(C(=O)NCCCCN2CCC(c3cn(C)c4ccccc34)CC2)ccc1-c1ccc(C(F)(F)F)cc1` here?
Its Inhibition is 91%.

How did the Inhibition turn out when `NCCCNc1nc(Nc2cccc(C(N)=O)c2)c2c(=O)[nH]ccc2n1.O=C(O)C(F)(F)F` was run?
Its Inhibition is 99%.

Which Inhibition does the source give for `COc1ccc(C2CC(c3ccccc3O)=NN2C(=O)c2ccco2)cc1OC` (stereo unspecified) here?
Its Inhibition is 96%.

For `N=C(N)NCCCCN(Cc1ccccc1)c1ccccc1`, which Inhibition is on record?
The Inhibition was 100%.

`CCOC(=O)NC1=NC(C)(C)N(OCCCOc2ccc(C)cc2C)C(NC(=O)OCC)=N1` was tested. Which Inhibition did it give?
The Inhibition was 95%.

`CC(C)(CNC(=O)[C@@H]1CCCCN1)c1nc(-c2ccc(Cl)c(O)c2)c(-c2ccncc2)[nH]1.Cl` was tested. Which Inhibition did it give?
The Inhibition was 97%.

Which Inhibition does the source give for `Cc1cc(CNCCCCCCCNCc2ccc(Cl)cc2)ccc1O` here?
The Inhibition was 97%.

For `COc1ccc2nccc(N(C)CC3(O)CCC(NCc4ccc5c(n4)NC(=O)CS5)CC3)c2n1.Cl` (stereo unspecified), which Inhibition is on record?
The Inhibition was 98%.

For `COc1ccc(Nc2ncc3c(-c4ccc(NC(=O)c5cccc(C(F)(F)F)c5)cc4)c[nH]c3n2)cc1OC`, which Inhibition is on record?
Its Inhibition is 89%.

With `CN1C(C)(C)CC(NC(=O)c2ccc(-c3cc4cc(Cl)c(Cl)cc4[nH]3)o2)CC1(C)C` as the compound, how does the Inhibition read?
Its Inhibition is 100%.

Which Inhibition does the source give for `COc1cc2ncnc(Nc3ccc4nc(Cc5ccccc5)[nH]c4c3)c2cc1OC.Cl` here?
The Inhibition was 87%.

For `COc1ccc(CNCc2ccsc2)cc1-c1ccc(S(=O)(=O)NCCN2CCCC2)s1.O=C(O)C(F)(F)F`, which Inhibition is on record?
Its Inhibition is 100%.

How did the Inhibition turn out when `O=C(Nc1cccc(-c2cccc(-c3nc4ccccc4[nH]3)c2)c1)c1ccoc1` was run?
The Inhibition was 85%.

How did the Inhibition turn out when `COc1ccc(-c2c(C(F)(F)F)nn(C)c2NC(=O)Nc2ccc(F)cc2F)cc1` was run?
Its Inhibition is 100%.

With `COc1cc2nc(NCCN3CCOCC3)n3nc(-c4ccccc4)nc3c2cc1OC` as the compound, how does the Inhibition read?
Its Inhibition is 96%.

Which Inhibition does the source give for `NCc1ccc(-c2ccccc2CNC2CCN(Cc3ccccc3)CC2)cc1.O=C(O)C(F)(F)F` here?
Its Inhibition is 94%.

For `CN1CCN(c2nsc3ccc(-c4ccc(OCCN5CCCC5)cc4)cc23)CC1.O=C(O)C(F)(F)F`, which Inhibition is on record?
The Inhibition was 100%.

With `COc1ccc(-c2ccc(NC(=O)c3ccc(C#N)cc3)cc2)cc1CNC(C)C.O=C(O)C(F)(F)F` as the compound, how does the Inhibition read?
The Inhibition was 100%.

For `Cc1ccc(-c2nnc(Nc3ccc(C(=O)N4CCCCC4)cc3)c3ccccc23)cc1S(=O)(=O)NCC1CCCO1` (stereo unspecified), which Inhibition is on record?
The Inhibition was 99%.

Which Inhibition does the source give for `COc1ccccc1NC(=O)Nc1ccc(-c2ccc(-c3nc4cccc(C)c4[nH]3)s2)cc1` here?
Its Inhibition is 100%.
